An excerpt weighted towards active compounds, which were near 14% of everything screened.
USP8 inh = inhibitors of human USP8 deubiquitinase. inhibition, % at 20 µM. Ubiquitin carboxyl-terminal hydrolase 8 (Homo sapiens), P40818. 47,000 compounds, 4.2% hits. purified USP8, Ub-rhodamine cleavage fluorescence, 30 min
USP30 inh = inhibitors of human USP30 deubiquitinase | 47,000 compounds, 5.3% hits | AID 1645860, 2021 | Ubiquitin carboxyl-terminal hydrolase 30 (Homo sapiens), Q70CQ3 | purified USP30, Ub-rhodamine cleavage fluorescence | inhibition, % at 25 µM
USP17 inh = inhibitors of human USP17 deubiquitinase. Ubiquitin carboxyl-terminal hydrolase 17-like protein 5 (Homo sapiens), A8MUK1. purified USP17, Ub-rhodamine cleavage fluorescence, 3 h. inhibition, % at 50 µM. 47,000 compounds, 6.5% hits. AID 1645855, 2021
Target sequence (A8MUK1 whole entry, looked up): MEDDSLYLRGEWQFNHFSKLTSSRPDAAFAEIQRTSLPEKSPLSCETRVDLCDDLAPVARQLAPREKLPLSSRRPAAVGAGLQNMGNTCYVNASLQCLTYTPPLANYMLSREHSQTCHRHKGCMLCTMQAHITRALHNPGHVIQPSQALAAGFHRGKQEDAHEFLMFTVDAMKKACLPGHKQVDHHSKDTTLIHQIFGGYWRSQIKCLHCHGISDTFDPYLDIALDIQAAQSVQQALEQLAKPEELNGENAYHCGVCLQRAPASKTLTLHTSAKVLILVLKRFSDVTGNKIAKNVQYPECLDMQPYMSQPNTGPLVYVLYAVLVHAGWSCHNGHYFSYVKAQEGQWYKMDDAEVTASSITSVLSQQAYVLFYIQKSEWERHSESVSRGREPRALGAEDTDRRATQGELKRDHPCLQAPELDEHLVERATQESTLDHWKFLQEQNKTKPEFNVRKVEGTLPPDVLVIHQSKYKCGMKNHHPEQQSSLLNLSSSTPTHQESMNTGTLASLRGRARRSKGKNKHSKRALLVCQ
USP28 inh = inhibitors of human USP28 deubiquitinase. inhibition, % at 25 µM. AID 1645857, 2021. Ubiquitin carboxyl-terminal hydrolase 28 (Homo sapiens), Q96RU2. purified USP28, Ub-rhodamine cleavage fluorescence, 30 min. 47,000 compounds, 3% hits
USP10 inh = inhibitors of human USP10 deubiquitinase | Ubiquitin carboxyl-terminal hydrolase 10 (Homo sapiens), Q14694 | purified USP10, Ub-rhodamine fluorescence, 60 min | inhibition, % at 20 µM | 47,000 compounds, 1.1% hits | AID 1645856, 2021
Active calls of the source: *; i = inactive; x = no result given. Rule as the data show it: active = inhibition above about 30%; inactive = the rest.

SMILES	USP8 inh	USP30 inh	USP17 inh	USP28 inh	USP10 inh
O=C1N(Cc2cccc(Cl)c2)CCN1c1ccc(F)cc1F	1	9	0	48*	0
Cc1ccccc1-c1nc(C2CC(=O)N(Cc3ccccc3)C2)no1 (centres undefined)	2	15	9	12	-4
Cc1ccc(S(=O)(=O)N2CC3CN(C(=O)Nc4cccc(C)c4)CC(C2)O3)cc1	-54	4	-1	-5	0
O=C(CSc1cn[nH]n1)Nc1ccc(Cl)c(Cl)c1	8	-1	3	4	6
c1ccc(-c2cnc([C@@H]3COCCN3Cc3csnn3)[nH]2)cc1	16	12	6	9	2
Cc1ccc2[nH]c3c(=O)n(Cc4ccc(N(C)C)cc4)cnc3c2c1	88*	16	10	7	28
N#Cc1ccc(C(=O)c2nnc(-c3ccccc3Cl)o2)cc1	19	14	8	11	-1
Cc1cccc(-n2ncc3c(N(CCO)CCO)ncnc32)c1	28	34*	24	10	0
CC(C)C(Nc1ccc(C(F)(F)F)cc1Cl)C(=O)Nc1nc2ccccc2[nH]1 (centres undefined)	-255	37*	40*	24	14
CCOc1ccc(NC(=O)COc2ccc(F)cc2)c2cccnc12	17	-8	5	-3	-2
Cc1ccc(-c2noc(-c3nnc(SCC(=O)NC4CCCC4)n3C)n2)cc1	12	29	53*	10	2
O=[N+]([O-])c1ccc(N2CCN(c3ncnc4c3[nH]c3ccc(F)cc34)CC2)cc1	-15	8	65*	3	-4
Cn1nccc1C(=O)N1CCC2(CC1)Nc1cccnc1-n1cccc12	-5	-11	2	5	0
O=C(c1cc2c(s1)-c1ccsc1CC2)N1CCCCCC1	12	46*	38*	23	12
Cc1ccc(NC(=O)c2cc3c(s2)-c2ccccc2OC3)c(Cl)c1	28	41*	27	14	6
CC1[C@@H]2[C@@H](C(=O)N3CCOCC3)C[C@H](CN1C(=O)CN)N2Cc1ccccc1 (some centres undefined)	-58	16	1	8	1
CC1=C[C@H]2N(c3ccc(C)cc31)[C@H](C(=O)c1cccs1)[C@@H](C(=O)c1ccc(F)cc1)[C@]21C(=O)Nc2ccccc21	78*	-72	59*	1	1
Cc1cc2c3c([nH]c2cc1S(=O)(=O)NCc1ccc2c(c1)OCO2)CCCC3=O	0	-39	0	31*	0
CCCCCCCC(=O)c1c(O)cc(O)cc1CC(=O)O	-28	-44	4	8	-2
O=C(NCc1ccc(F)cc1)c1nnc(Cc2ccc(Cl)cc2)o1	9	3	4	1	4
COc1cc2c(=O)n(CCC(=O)NCc3ccco3)c(=O)n(CC(=O)Nc3c(C)cccc3C)c2cc1OC	38*	30*	61*	65*	-3
CNC(=O)c1cc2nc(N(C)C)n(-c3ccc(OC)cc3)c2s1	78*	8	46*	20	0
FC(F)(F)c1cccc(-c2nnnn2Cc2cccc(Cl)c2)c1	12	18	18	29	9
CN1CC(=O)N(CC(=O)N2CCN(c3ccc(F)cc3)CC2)c2ccccc2C1=O	-4	-5	1	-3	4
CCc1nc(SCc2ccccc2C)c2oc3ccccc3c2n1	5	32*	29	9	4
SMILES	USP8 inh	USP30 inh	USP17 inh	USP28 inh	USP10 inh
Cc1cccc(NC(=O)Cn2cccc(S(=O)(=O)N3CCC(C)CC3)c2=O)c1	2	-95	-34	-45	-13
Cc1ccccc1NC(=O)Cn1c(N2CCOCC2)nc2cc(C)n(C)c2c1=O	5	62*	36*	10	-6
Cc1noc(-c2cc(=O)n(CC(=O)NC3CCCC3)c3ccccc23)n1	35*	-37	11	7	4
COC(=O)c1ccc(C(=O)Nc2ccc3sccc3c2)cc1	31*	27	23	8	6
CCC(=O)c1cn(CC(=O)Nc2cccc(C)c2)c2ccccc12	0	1	7	7	-1
COc1ccc(-n2cc(C(=O)NCc3ccc4c(c3)OCO4)c3ccccc3c2=O)cc1	7	54*	0	26	22
Cc1nn(-c2nc3ccccc3n2C)c2c1C(c1ccsc1)CC(=O)N2 (centres undefined)	-18	7	2	1	3
CC(C)OC(=O)c1cc2c(ccn2-c2ccc(F)cc2)n1CC(=O)N(Cc1ccccc1)c1ccc(F)cc1	3	-71	-9	-10	-9
O=C(O)CCc1nc2cc(C(F)(F)F)ccc2n(Cc2ccccc2)c1=O	9	0	41*	12	0
O=C(CN1CCCCC1)Nc1nc(-c2ccc3c(c2)CCN3C(=O)C2CC2)cs1	12	14	31*	15	-2
Cn1c(=O)c2nc(-c3ccc(Cl)cc3)nnc2n(C)c1=O	99*	13	19	16	40*
O=C(NCCc1ccccc1)c1ccccc1-c1ccccc1C(=O)NCCc1ccccc1	12	32*	11	13	12
Cc1onc(C(=O)NCc2ccc3c(c2)OCO3)c1CN1CCOCC1	4	-9	-6	1	-1
O=C(Nc1ccccc1)c1ccc(-c2ccc(N3CCCC3)nn2)cc1	15	39*	22	22	1
O=C(Nc1ccc(F)c(Cl)c1)c1c2c(nc3ccccc13)CCN(Cc1ccccc1)C2	2	i	-161	-183	-6
CCOc1cccc(C2c3c(oc4ccc(C)cc4c3=O)C(=O)N2CCN2CCOCC2)c1 (centres undefined)	40*	21	25	9	-1
COc1ccc(-c2cnnn2-c2ccc(NC(=O)c3c(F)cccc3F)cc2)cc1OC	6	83*	x	4	-1
CCN(CC)C(=O)C1Cn2ccnc2C2(CCN(C(=O)Nc3ccccc3Cl)CC2)O1 (centres undefined)	-12	-5	0	4	-3
CC(C)NC(=O)N1C[C@H]2C[C@H](C(=O)NCc3ccccc3)[C@@H](C1)O2	2	19	1	6	-1
COc1cccc(CNC(=O)c2ccccc2NC(=O)c2ccc(F)cc2)c1	1	41*	7	-4	9
CC(=O)c1sc(/C(C#N)=C/c2ccco2)nc1C	-152	i	-128	-170	-12
CCC(Cc1ccccc1)NC(=O)Cn1nc(C)c2ccccc21 (centres undefined)	8	5	-22	8	9

High-throughput results as filed in PubChem BioAssay.
